We go through 15 compounds from PubChem BioAssay (EPA / NIEHS).

In general, AC50 refers to the midpoint of the concentration-response curve, whichever way the signal moves.

Structures are written as SMILES. The source made the active and inactive calls. The calls were made as follows: active = hit-call score of the fitted dose curve at least 0.9, where 1 is the maximum; inactive = score below 0.9.

Assay [1] is described as follows: APR_HepG2_CellLoss_24hr: Apredica 24-hour HepG2 Assay for Cell Loss (AID 2282908).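 As to AC50: fit in both directions so a hit may be cell loss or gain.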 The following applies: high-content imaging. The procedure, abridged:
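Duplicate wells received compound at ten concentrations (0.39–200 uM; final DMSO 0.5% v/v). After fixation with formaldehyde, nuclei stained with Hoechst 33342 were imaged at 20x. Loss or gain of cell count was fitted relative to DMSO controls.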

Assay [2] is described as follows: APR_HepG2_MitoticArrest_24hr: Apredica 24-hour HepG2 Assay for Mitotic Arrest (AID 2282910). The following applies: high-content imaging, actives raise or lower the signal. The gist of the method:
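HepG2, 24 hr dosing, 0.39–200 uM, 0.5% DMSO final. Formaldehyde-fixed, Triton-permeabilised, anti-phospho-histone H3 plus Hoechst. ArrayScan imaging at 20x; bidirectional fit vs DMSO baseline.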

Assay [3] is described as follows: APR_HepG2_MitoMembPot_24hr: Apredica 24-hour HepG2 Assay for Mitochondrial Membrane Potential (AID 2282911). The following applies: imaging, actives raise or lower the signal. The gist of the method:
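HepG2, 24 hr dosing, 10 concentrations 0.39–200 uM, 0.5% DMSO final. Live-cell MitoTracker Red CMXRos 250 nM 30 min, then 3.7% formaldehyde fix. HCS fluorescence imaging, 20x; bidirectional fit vs DMSO baseline.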

The nature of assay [4]: APR_HepG2_p53Act_24hr: Apredica 24-hour HepG2 Assay for p53 Activation (AID 2282913).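 Also: p53 protein immunofluorescence averaged per cell in HepG2 with Hoechst nuclei.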 The following applies: high-content imaging, actives raise or lower the signal. The procedure, abridged: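 Read-out: Cy5 immunofluorescence for p53 in fixed, permeabilized HepG2, imaged by HCS with Hoechst-defined nuclei. Dosing was 24 hr at 0.39–200 uM in 0.5% DMSO. Curves were fitted bidirectionally relative to DMSO.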

The nature of assay [5]: APR_HepG2_CellLoss_72hr: Apredica 72-hour HepG2 Assay for Cell Loss (AID 2282915). The following applies: high-content imaging. The procedure, abridged: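 HepG2 cells exposed 72 h to compound at 0.39–200 uM (10 concentrations, duplicate) in 0.5% DMSO. Fixed with 3.7% formaldehyde and Hoechst 33342-stained. Imaged at 20x; nuclear count gives cell number, fitted bidirectionally versus DMSO.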

Assay [6] can be described thus: APR_HepG2_MitoMembPot_72hr: Apredica 72-hour HepG2 Assay for Mitochondrial Membrane Potential (AID 2282917). The following applies: imaging, actives raise or lower the signal. The procedure, abridged:
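HepG2 cells dosed 72 hr with compound at 0.39–200 uM in duplicate, 0.5% v/v DMSO final. Mitochondria stained with 250 nM MitoTracker Red CMXRos for 30 min before formaldehyde fixation, imaged by high-content fluorescence; bidirectional fit versus DMSO.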

A short description of assay [7]: APR_HepG2_CellCycleArrest_24hr: Apredica 24-hour HepG2 Assay for Cell Cycle Arrest (AID 2282905).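 Also: cell cycle arrest scored as ratio of 2N to 4N nuclear DNA content.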 The following applies: imaging, actives raise or lower the signal. The procedure, abridged:
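Step one: dose HepG2 with test compounds, 0.39–200 uM, 0.5% DMSO, 24 hr. Step two: fix, permeabilize, stain nuclei with Hoechst 33342. Step three: image six fields per well at 20x, quantify DNA content, fit bidirectionally relative to DMSO.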

A short description of assay [8]: APR_HepG2_NuclearSize_24hr: Apredica 24-hour HepG2 Assay for Nuclear Size (AID 2282907). Particulars: high-content imaging, actives raise or lower the signal. The gist of the method:
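After fixation and permeabilization, 24-hr-treated HepG2 cells were stained with Hoechst 33342 and imaged on an ArrayScan (20x). Doses spanned 0.39–200 uM in duplicate. Nuclear diameter changes in either direction were fitted relative to 0.5% DMSO controls.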

Assay [9] is described as follows: APR_HepG2_MicrotubuleCSK_24hr: Apredica 24-hour HepG2 Assay for Microtubule CSK Stabilty (AID 2282909). The following applies: HepG2 microtubule cytoskeleton imaging, actives raise or lower the signal. The gist of the method: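 Microtubule stability is scored from tubulin immunofluorescence in fixed HepG2 cells imaged at 20x. Cells receive ten compound concentrations up to 200 uM for 24 h; taxol and DMSO serve as positive and negative controls.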

A short description of assay [10]: APR_HepG2_CellCycleArrest_72hr: Apredica 72-hour HepG2 Assay for Cell Cycle Arrest (AID 2282914). Particulars: high-content imaging, actives raise or lower the signal. The gist of the method:
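HepG2, 72 hr exposure, 10-point 0.39–200 uM, duplicate, 0.5% DMSO final. Fix 3.7% formaldehyde 30 min RT, Triton X-100 0.5%, Hoechst 33342 2 ug/mL. ArrayScan 20x, six fields/well; DNA content per nucleus; bidirectional fit vs DMSO.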

Regarding `O=C(c1ccccc1)c1ccccc1`, the result in assay [1], in [2], in assay [3], in [4], in assay [5] and in [6] was inactive.
On to `N=C(N)c1ccc(OCCCCCOc2ccc(C(=N)N)cc2)cc1`, for which the compound was classed as inactive in [7], in assay [8], in assay [3] and in assay [6]. For the same compound, the AC50 in assay [1] is 9.33 µM (active); in [9], 32.6 µM (active); in assay [2] it was 30 µM (active); in assay [10] it was 4.81 µM (active); in assay [5], 24.2 µM (active).
For `CCCCCCCCCCCCCCC`, the compound was called inactive in assay [7], in [8], in assay [1], in [9], in assay [2] and in assay [3]. Besides, the compound was classed as inactive in [10], in assay [5] and in assay [6].
Take `CC(=O)Nc1ccc(O)cc1`: the call in [1], in assay [2], in assay [3], in assay [5] and in assay [6] was inactive.
Consider `CCCCc1oc2ccccc2c1C(=O)c1cc(I)c(OCCN(CC)CC)c(I)c1`, for which the half-maximal activity concentration (AC50) is 43.8 µM (active) in assay [1], 15.7 µM (active) in [2], 33.5 µM (active) in assay [4] and 17.2 µM (active) in assay [5]. Besides, the outcome in [3] and in [6] was inactive.
For `CN(C)CCOC(c1ccccc1)c1ccccc1`, the compound was called inactive in assay [1], in assay [2], in assay [3] and in [6]. In assay [5], the AC50 was 90.8 µM (active).
With `CCCCCCCCCCCCOS(=O)(=O)O`, the compound was classed as inactive in [7], in assay [8], in [1], in assay [9], in assay [2] and in assay [3]. In addition, the compound was called inactive in assay [10], in assay [5] and in assay [6].
Turning to `O=C1NS(=O)(=O)c2ccccc21`, the outcome in [7], in [8], in assay [1], in assay [9], in assay [2] and in [3] was inactive. Further, the result in [10], in [5] and in assay [6] was inactive.
Take `CCCCC=O`: the call in assay [7], in assay [8], in assay [1], in assay [9], in assay [2] and in assay [3] was inactive. Besides, the compound was called inactive in assay [10], in [5] and in assay [6].
On to `CN(Cc1cnc2nc(N)nc(N)c2n1)c1ccc(C(=O)N[C@@H](CCC(=O)O)C(=O)O)cc1`, for which the result in assay [7], in assay [8], in assay [1], in assay [9], in assay [2] and in assay [3] was inactive. Also, the compound was called inactive in assay [10] and in [5]. Also, the concentration at half-maximal activity (AC50) in assay [6] is 19.8 µM (active).
`CCCCC(CC)C(=O)O` (stereo not drawn): the call in [7], in assay [8], in assay [1], in assay [9], in assay [2] and in assay [3] was inactive. The compound was called inactive in assay [10] and in [5].
For the compound `OCC(CO)(CBr)CBr`, the compound was classed as inactive in assay [7], in assay [8], in assay [1], in assay [9], in [2] and in assay [3]. Moreover, the compound was classed as inactive in [10] and in [5].
For the compound `CS(=O)(=O)c1ccc([C@@H](CC2CCCC2)C(=O)Nc2cnccn2)cc1Cl`, the compound was classed as inactive in assay [1], in assay [2], in assay [3], in [4], in assay [5] and in assay [6].
As for `O=C(CCCN1CCC(O)(c2ccc(Cl)cc2)CC1)c1ccc(F)cc1`, the AC50 in [1] was 87.4 µM (active); in [2] it was 34.5 µM (active); in assay [4], 98.3 µM (active); in [5], 34.7 µM (active); in [6], 51.7 µM (active). Further, the compound was called inactive in [3].
Consider `Cc1[nH]nc2c1N=C(c1ccccc1Cl)c1cc([N+](=O)[O-])ccc1N2`, for which the half-maximal activity concentration (AC50) in assay [7] is 0.364 µM (active); in assay [8], 0.512 µM (active); in assay [1], 0.0391 µM (active); in assay [3], 100 µM (active); in [10], 0.279 µM (active); in [5], 1.49 µM (active). Also, in assay [6], the AC50 was 0.432 µM (active). The compound was classed as inactive in assay [9] and in assay [2].
